{"source": "PubChem BioAssay", "note": "Calls of active or inactive are those of the source.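 Rule for the calls: active = visual image review flags a hit and inhibition of aggregation exceeds 20%; inconclusive = visual hit but inhibition at or below 20%; inactive = no hit on visual image review.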"}
{"assay": "reduction of polyQ htt aggregates in cells – imaging, exon1htt(103Q)mCFP cells, high-content imaging, primary screen (AID 483);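 note: compound exposure lasted 3 days before fixation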;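 for nuclei count: percent of the per-plate median nuclei count of sample wells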", "conditions": "exon1htt(103Q)mCFP cell line, aggregate imaging, at 2 µM; inhibition of aggregation: stronger effect = higher value; nuclei count: measured here: cell count, toxicity", "units": {"nuclei count": "%"}}
{"smiles": "CCOCC(=O)Nc1ccc(S(=O)(=O)N2CCOCC2)cc1", "inhibition of aggregation": "16.5% (inactive)", "nuclei count": 89.1}
{"smiles": "Cc1cc(NS(=O)(=O)c2ccc(NC(=O)COc3ccc(Cl)cc3)cc2)no1", "inhibition of aggregation": "-9.7% (inactive)", "nuclei count": 118}
{"smiles": "COc1ccc(C2C(C(C)=O)=C(C)N=c3s/c(=C/c4ccc5c(c4)OCO5)c(=O)n32)cc1", "note": "(stereo not given)", "nuclei count": 116, "inhibition of aggregation": "-44.9% (inactive)"}
{"smiles": "CCOc1ccc(OCC)c(NS(=O)(=O)c2ccc3c(c2)n(C)c(=O)c(=O)n3C)c1", "inhibition of aggregation": "0.8% (inactive)", "nuclei count": 109}
{"smiles": "COCCn1nnnc1C(c1ccc(OC)cc1)N1CCN(c2ccccc2F)CC1", "note": "(stereo not given)", "nuclei count": 131, "inhibition of aggregation": "-4.8% (inactive)"}
{"smiles": "CCOC(=O)Nc1ccc2c(CN3C(=O)NC4(CCCC4)C3=O)cc(=O)oc2c1", "inhibition of aggregation": "-24.7% (inactive)", "nuclei count": 99.9}
{"smiles": "CCc1ccc(C2CC(c3cccc(OC)c3)n3nc(N)nc3N2)cc1", "note": "(stereo not given)", "nuclei count": 111, "inhibition of aggregation": "3.7% (inactive)"}
{"smiles": "CCOC(=O)N1CCC(NC(=O)CCC(=O)N2CC(C)Oc3ccc(Cl)cc32)CC1", "note": "(stereo not given)", "nuclei count": 81.9, "inhibition of aggregation": "-2.6% (inactive)"}
{"smiles": "COc1cccc(C2CC(c3ccc(C)cc3)Nc3nc(N)nn32)c1", "note": "(stereo not given)", "inhibition of aggregation": "23.1% (inactive)", "nuclei count": 102}
{"smiles": "CC1=C/C(=C/N(C)c2ccccc2)C(=O)S1", "inhibition of aggregation": "-10.1% (inactive)", "nuclei count": 97.7}
{"smiles": "CCCN(CCC)C(=O)C1CCN(c2cc(C)nc3c(-c4ccc(OC)c(OC)c4)c(C)nn23)CC1", "nuclei count": 91.7, "inhibition of aggregation": "-2.4% (inactive)"}
{"smiles": "CSc1nc2ccc(S(=O)(=O)N3CCOCC3)cc2s1", "nuclei count": 95.2, "inhibition of aggregation": "28.3% (inactive)"}
{"smiles": "O=C(CSc1ncn[nH]1)c1ccco1", "nuclei count": 112, "inhibition of aggregation": "-3.4% (inactive)"}
{"smiles": "CCNc1ccc2c(Cl)cc(=O)oc2c1", "nuclei count": 72.6, "inhibition of aggregation": "25.1% (inactive)"}
{"smiles": "Cn1c(N2CCC(C(N)=O)CC2)nc2c1c(=O)n(Cc1ccc(Br)cc1)c(=O)n2C", "inhibition of aggregation": "4.3% (inactive)", "nuclei count": 97.3}
{"smiles": "COCCOC(=O)C1=C(C)OC(N)=C(C#N)C1c1ccc2c(c1)OCO2", "note": "(stereo not given)", "nuclei count": 104, "inhibition of aggregation": "12.6% (inactive)"}
{"smiles": "COc1ccc(S(=O)(=O)N(CCN2CCOCC2)Cc2cc(OC)ccc2OC)cc1", "nuclei count": 102, "inhibition of aggregation": "-25.8% (inactive)"}
{"smiles": "COC(=O)c1nc(N)sc1-c1ccccc1", "nuclei count": 99.9, "inhibition of aggregation": "9.3% (inactive)"}
{"smiles": "CC(C)C(c1nnnn1C1CCCC1)N1CCN(C(=O)c2ccco2)CC1", "note": "(stereo not given)", "inhibition of aggregation": "-33.8% (inactive)", "nuclei count": 67.7}
{"smiles": "O=C(Nc1ccccc1-c1nc2ccccc2o1)c1ccc2c(c1)OCCO2", "nuclei count": 99.2, "inhibition of aggregation": "-29.9% (inactive)"}
{"smiles": "N#Cc1nc(COc2ccccc2Cl)oc1N1CCCCCC1", "inhibition of aggregation": "-17.4% (inactive)", "nuclei count": 92.6}
{"smiles": "Cn1c(C(=O)NCCCN2CCN(c3ccc(F)cc3)CC2)cc2c(=O)n(C)c3ccccc3c21", "inhibition of aggregation": "6.5% (inactive)", "nuclei count": 107}
{"smiles": "Cc1[nH]c(=O)[nH]c(=O)c1S(=O)(=O)N1CCCC(C(=O)NCc2ccco2)C1", "note": "(stereo not given)", "nuclei count": 104, "inhibition of aggregation": "-4.9% (inactive)"}
{"smiles": "COc1ccc(C(=O)CSc2nc(C)cc(=O)[nH]2)cc1", "inhibition of aggregation": "13.9% (inactive)", "nuclei count": 92.1}
{"smiles": "Nc1nc(N2CCN(C/C=C/c3ccccc3)CC2)nc2ccccc12", "inhibition of aggregation": "2% (inactive)", "nuclei count": 69.5}
{"smiles": "COc1ccc(OC)c(C(=O)c2ccc(C(=O)O)cc2)c1", "inhibition of aggregation": "-5.3% (inactive)", "nuclei count": 100}
{"smiles": "CCOC(=O)N1CCN(C(=O)c2ccc(CS(=O)(=O)c3ccc(OC)cc3)o2)CC1", "inhibition of aggregation": "-23.5% (inactive)", "nuclei count": 90.7}
{"smiles": "CN1C(=O)C(O)(CC(=O)c2ccc3c(c2)OCO3)c2ccccc21", "note": "(stereo not given)", "inhibition of aggregation": "-7.9% (inactive)", "nuclei count": 105}
{"smiles": "O=C(COC(=O)c1cc(S(=O)(=O)N2CCOCC2)cs1)c1ccccc1", "inhibition of aggregation": "-9.6% (inactive)", "nuclei count": 103}
{"smiles": "CN1CCN(S(=O)(=O)c2ccc(NC(=O)c3ccc(F)cc3)cc2)CC1", "nuclei count": 105, "inhibition of aggregation": "-2.2% (inactive)"}
{"smiles": "CCOCCCNC(=O)c1cc2sc(Cl)cc2n1CC", "inhibition of aggregation": "-1.1% (inactive)", "nuclei count": 89.7}
{"smiles": "O=C(Nc1ccc(O)cc1)C1CCCN1S(=O)(=O)c1ccc(F)cc1", "note": "(stereo not given)", "nuclei count": 90, "inhibition of aggregation": "-9.8% (inactive)"}
{"smiles": "COc1ccc(CCNc2oc(-c3ccco3)nc2C#N)cc1", "inhibition of aggregation": "0.7% (inactive)", "nuclei count": 103}
{"smiles": "Cc1cc(OCC(O)CN2CCN(CCO)CC2)ccc1C(C)C", "note": "(stereo not given)", "inhibition of aggregation": "16.4% (inactive)", "nuclei count": 94.9}
{"smiles": "CCOC(=O)c1c(N)nn(C(=O)C(C)C)c1-c1ccccc1", "nuclei count": 112, "inhibition of aggregation": "-5.4% (inactive)"}
{"smiles": "CCOC(=O)c1cccc(NC(=O)C2CCN(S(=O)(=O)c3cccs3)CC2)c1", "nuclei count": 90.7, "inhibition of aggregation": "3.6% (inactive)"}
{"smiles": "CCOC(=O)c1cccc(NC(=O)CSc2nc3cccnc3n2C)c1", "inhibition of aggregation": "0.7% (inactive)", "nuclei count": 111}
{"smiles": "O=C(OCC(=O)c1cccs1)C1=COCCO1", "nuclei count": 105, "inhibition of aggregation": "-9.8% (inactive)"}
{"smiles": "CCCc1cc(C(=O)Nc2ccccc2C(=O)OC)no1", "inhibition of aggregation": "4.8% (inactive)", "nuclei count": 92.4}
{"smiles": "CCCCOc1ccc(-c2nnn(C(C)(C)C(=O)OC)n2)cc1", "inhibition of aggregation": "7% (inactive)", "nuclei count": 67.8}
